High-throughput results deposited in PubChem BioAssay by National Center for Advancing Translational Sciences (NCATS).
This is a sample that favours compounds with a hit; in the whole collection about 11% have one here.
ALOX12 inhib: 12-hLO (ALOX12) enzyme inhibition; P18054; purified 12-hLO, xylenol orange hydroperoxide absorbance; AID 1452; Potency, µM (highest dose often 57.1 µM), without a hit: top-dose activity change, negative = inhibition, hits mostly inhibitors; 150,000 compounds, 0.12% hits; active = well fitted curve in the direction sought with a large enough effect; inconclusive = small, poorly fitted or top-dose-only effect, or another doubt; inactive = no such curve, though single readings can be large; an effect the other way counts as inactive or inconclusive; note: potency is the fitted concentration of half-maximal effect; nearly all actives have a fitted effect of over 55% in size
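Hydroperoxide output read as Fe(III)-xylenol orange absorbance, 573-to-405 nm ratio, after 30 min reaction with 40 uM arachidonic acid. Enzyme: 150 nM purified human 12hLO, 15 min compound preincubation; 25 mM Hepes pH 7.0, room temperature.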
IMPase Li inh: membrane-permeable IMPase blocker, potentiated with lithium; CHO-M1 cells, IP1 TR-FRET (IP-One), carbachol + lithium; Potency, µM (titrated, usually from 59.4 µM), for inactives: at the highest dose activity, negative = IMPase inhibition, most hits filed as inhibitors; 210,000 compounds, 0.35% hits; AID 1457; active = well fitted curve in the direction sought with a large enough effect; inconclusive = small, poorly fitted or top-dose-only effect, or another doubt; inactive = no such curve, though single readings can be large; an effect the other way counts as inactive or inconclusive;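 note: IP1 builds up when IMPase is blocked and the TR-FRET signal falls; potency is the fitted concentration of half-maximal effect; plate controls were basal vehicle for no effect and high inhibitor control for full effect; nearly all actives have a fitted effect of over 50% in size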
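Readout is a homogeneous TR-FRET IP1 immunoassay (Ex 320, Em 665 and 620), where raised cytosolic IP1 lowers signal. Cells were CHO-M1 treated 30 min at 37C with test compounds plus a little lithium; AC50 values came from Hill-equation fitting.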
ALDH1A1 block: inhibitors of human aldehyde dehydrogenase 1A1; 220,000 compounds, 7.3% hits; Potency, µM (highest dose often 75.3 µM), without a hit: at the highest dose activity, negative = inhibition, actives largely listed as inhibitors; Purified ALDH1A1, NADH fluorescence, propionaldehyde substrate; AID 1030; P00352;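 note: potency is the fitted concentration of half-maximal effect; plate controls were no enzyme wells and a reference inhibitor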
HPGD block: inhibitors of human 15-hydroxyprostaglandin dehydrogenase (HPGD) | P15428 | purified HPGD, NADH fluorescence kinetic, PGE2 substrate | Potency, µM, for the others: at the top dose activity change, negative = inhibition, usual class: inhibitors | 150,000 compounds, 4.3% hits | AID 894; note: potency is the fitted concentration of half-maximal effect
Target sequence (P15428 whole entry, looked up): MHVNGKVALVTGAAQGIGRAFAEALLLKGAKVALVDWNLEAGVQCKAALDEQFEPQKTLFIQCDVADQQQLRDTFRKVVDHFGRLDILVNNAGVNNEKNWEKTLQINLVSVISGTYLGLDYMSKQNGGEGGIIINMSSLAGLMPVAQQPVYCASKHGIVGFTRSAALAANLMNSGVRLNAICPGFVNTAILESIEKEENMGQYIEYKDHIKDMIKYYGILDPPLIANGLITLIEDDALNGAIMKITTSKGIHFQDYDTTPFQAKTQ
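NADH formation kinetics: reaction with 30 uM PGE2 and 1 mM NAD+ (final), 20 nM enzyme, Tris-HCl pH 8 with Tween 20, after 15 min compound preincubation at room temperature. Fluorescence change, last versus first of five reads.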
IMPase inh: cell-permeable inhibitors of inositol monophosphatase (IMPase) | CHO-M1 cells, IP1 accumulation, HTRF TR-FRET ratio | inhibition (IP1 accumulation), % at 46.1 µM | 120,000 tested, under 10 active | AID 901; active = well fitted curve in the direction sought with a large enough effect in the signal ratio, not every such curve was filed as active; inconclusive = small, poorly fitted or top-dose-only effect, or a change in a side signal; inactive = no such curve, though single readings can be large or run the other way; the % refers to the signal ratio;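 note: cells stimulated with carbachol in lithium chloride buffer; plate controls were DMSO basal wells for no effect and reference inhibitor wells for full effect; higher means more IMPase inhibition seen as more IP1 and lower FRET ratio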
Target sequence (P97697 whole entry, looked up): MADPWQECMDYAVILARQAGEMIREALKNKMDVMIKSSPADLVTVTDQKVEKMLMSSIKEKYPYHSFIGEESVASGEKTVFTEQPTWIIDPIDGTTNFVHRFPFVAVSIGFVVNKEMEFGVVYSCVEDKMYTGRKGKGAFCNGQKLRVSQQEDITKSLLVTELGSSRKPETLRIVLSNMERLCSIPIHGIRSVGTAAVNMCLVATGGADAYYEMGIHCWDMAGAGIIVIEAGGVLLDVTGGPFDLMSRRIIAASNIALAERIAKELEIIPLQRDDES
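Elevated IP1 in lysates lowers TR-FRET signal (665/620 ratio and 620 channel reported). Cells were CHO-M1, given carbachol (50 uM as added) plus 50mM LiCl, pH 7.4, 30 min, 37C; compounds titrated up to 46 uM; AC50 by Hill equation.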
PNC assembly inh: inhibitors of perinucleolar compartment assembly | PC3M PTB-GFP, PNC prevalence imaging, 16 h; stronger effect = lower value | 140,000 compounds, 3.1% hits | activity change (PNC), negative = inhibition, % at 10 µM | AID 2417;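 active = readout at or below -70, meaning at least 70% loss of cells showing the perinucleolar compartment, a nuclear body marking cancer cells; inconclusive = readout between -30 and a set limit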;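 note: plate controls were DMSO wells for no effect and camptothecin positive control wells for full effect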
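Compounds are pinned in duplicate onto adhered PC3M cells stably expressing GFP-tagged PTB and incubated 16 h at 37 C. Cells are then fixed, nuclei stained with Hoechst, and PNC-positive cells counted.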
Active calls of the source: *; ? = inconclusive; . = no result shown; ! = not confirmed by another sample; [ ] = another dose, or the depositor's remark. Unless noted, calls come from the whole dose curve; as a rule, active = well fitted inhibition curve with a large enough effect (not every such curve was filed as active); inconclusive = small, poorly fitted or top-dose-only effect, or another doubt; inactive = no such curve, though single readings can be large or run the other way. Unless noted, % is set by controls: 0 for no effect and ±100 for the full control effect.

SMILES | ALOX12 inhib | IMPase Li inh | ALDH1A1 block | HPGD block | IMPase inh | PNC assembly inh
COc1ccc(C2C(C#N)=C(N)Oc3cc(C)n(Cc4ccco4)c(=O)c32)cc1 (centres undefined) | 3% | 1%[38.3 µM] | ? | 3% | 1 | 25
CCN(CC)c1ccc(/C=N/Nc2ccc(C)cc2)c(O)c1 | -11% | 3% | 10µM* | 32µM* | -6 | -12
Cc1ccccc1C(=O)NC(=S)NCC1CCCO1 (centres undefined) | -10% | 14%[38.3 µM] | 9% | -7% | 7 | -105*
N#C/C(=N\Nc1ccccc1F)C(=N)N1CCCCC1 | -24% | 6% | ? | -23% | 11 | -85*
CC(=O)c1ccc2c(c1)C1C=CCC1C(c1ccncc1)N2 (centres undefined) | -16% | 13%[38.3 µM] | 20µM* | -6% | 2 | -23
C[C@@H]1[C@H](C)CC[C@@]2(C(=O)O)CC[C@]3(C)C(=CC[C@H]4[C@@]5(C)CC[C@@H](O)C(C)(C)[C@@H]5CC[C@@]43C)[C@@H]12 | -3%[25.6 µM] | 19% | 13%[20.9 µM] | -2% | -4[20.6 µM] | .
N#Cc1c(-c2ccccc2)nc(SCC(=O)Nc2ccccc2)[nH]c1=O | 0% | ? | -2% | -25% | ? | 31
COc1cccc(C(=O)N2CCOCC2)c1OC | . | -1% | 1% | . | . | .
CCCOc1ccccc1-c1nc2n[nH]nc2c(=O)[nH]1 | -3% | 5% | 20µM*! | 8.9µM* | 3 | .
CCn1nnnc1-c1ccc(OC)c(S(=O)(=O)Nc2ccc(C)c(C)c2)c1 | 0% | -12%[38.3 µM] | 7.1µM* | -6% | 3 | ?
Cc1cc(NC(=O)CSc2ccc(-c3nc4cc(C)c(C)cc4[nH]3)cn2)no1 | -4% | 11µM* | ? | ? | 3 | 16
O=C1CSC(=S)N1N1C(=O)c2cccc([N+](=O)[O-])c2C1=O | . | 12% | 7.9µM* | . | . | .
CCCOc1ccc(-c2nn(-c3ccccc3)cc2C2NC(=O)NC(C)=C2C(=O)OC)cc1C (centres undefined) | . | . | . | . | 1 | .
COc1ccc2ccc(=O)oc2c1CC=C(C)C | 0% | 7% | ? | -11% | . | 43
Clc1ccccc1Cn1nnc(-c2cccs2)n1 | -2% | 11%[38.3 µM] | ? | -11% | 8 | 1
CCCNC(=O)C(=O)NCCC1=CCCCC1 | -3% | -10%[38.3 µM] | 6% | -2% | -1 | 12
Cc1cccc(NC(=O)C2CCCN(S(=O)(=O)c3ccc(Br)s3)C2)c1 (centres undefined) | . | . | . | . | 7 | .
CCC(Oc1ccccc1)C(=O)N1CCN(c2ccccn2)CC1 (centres undefined) | -7% | 11%[38.3 µM] | -1% | -17% | -6 | -132*
CCOC(=O)c1ccc(Oc2nc(OC)nc(N(C)C)n2)cc1 | 0% | 7% | 24% | -15% | 1 | -93*
CN1CCC(CNC(=O)c2ccc(Cc3nc4ccccc4[nH]3)cc2)CC1 | 0% | . | -4% | -7% | . | .
CC(C)CN1CCCC2(CCN(C(=O)c3ccco3)CC2)C1 | -2% | 30% | ? | -3% | . | .
Cc1nn(-c2ccccc2)c(Cl)c1/C=C1\SC(=S)NC1=O | -13% | 35%[38.3 µM] | ? | 16µM* | 5 | ?
CCn1c(N2CCN(CC(=O)c3c(C)n(C)c4ccccc34)CC2)nc2c1c(=O)[nH]c(=O)n2C | -3% | 5%[38.3 µM] | ? | 0% | 5 | ?
S=c1[nH]nc(COc2ccccc2)n1/N=C/c1ccccn1 | 2% | 0% | ? | ? | . | 11
CC(C)(C)c1[nH]c2ccccc2c1/C=N/O | -10% | 4%[38.3 µM] | 10% | 2µM* | -3 | 7
SMILES | ALOX12 inhib | IMPase Li inh | ALDH1A1 block | HPGD block | IMPase inh | PNC assembly inh
CC(C)(C)NCC(=O)c1c[nH]c2ccccc12 | 0% | 3%[38.3 µM] | 18µM* | -17% | -4 | 27
CCn1c(SCC(=O)c2ccc(C)cc2)nnc1-c1ccncc1 | 3% | 14%[38.3 µM] | ? | 32µM* | 5 | -2
CCOC(=O)c1ccc(NS(C)(=O)=O)cc1 | 1% | 11%[38.3 µM] | 8% | ? | 5 | 13
CC#CCN1c2ccccc2[C@]23C[C@@H](C(=O)OC)N(S(=O)(=O)c4ccc([N+](=O)[O-])cc4)C2=NC(C(=O)OC)=C(C(=O)OC)[C@H]13 | 1%[11.4 µM] | 4% | 16%[13.5 µM] | -3% | . | .
Cc1ccc2[nH]c(=O)c(CN(C(=O)c3cccs3)c3ccccc3)cc2c1 | 0% | ? | 5% | -2% | -7 | -85*
CCC(=O)NCc1ccc2[nH]c(C)cc2c1 | . | 4% | -3% | . | . | .
COc1ccc(/C=C(\C#N)C(=O)OCC(=O)NC2CC2)cc1 | . | 10% | 20µM* | . | . | .
C[C@H]1CN(CCO)CCN1c1ccccc1 | 3%[11.4 µM] | -16% | 7%[13.5 µM] | -4% | . | .
C[C@]12O[C@H]1[C@@H](O)C(Br)=C(CO)[C@H]2O | . | 10% | 4% | -4% | . | .
CCCCc1ccc(NC(=O)CC(C)(C)C)cc1 | 3% | 4% | 10% | 14µM* | . | 44
CCc1cccc(NC(=O)Cn2c(=O)n(CC(=O)NCCc3ccccc3)c(=O)c3ccccc32)c1 | . | . | . | . | 9 | .
Cc1ccc(S(=O)(=O)N(CC(=O)N2CCC(C(N)=O)CC2)c2cccc(C(F)(F)F)c2)cc1 | 0% | -3%[38.3 µM] | 13µM* | -12% | -1 | 9
Cc1cc(NC(=O)C(C)(C)C)no1 | 0% | 6%[38.3 µM] | 11% | -1% | 2 | -84*
Cc1c(Cl)c(-c2n[nH]c(=S)n2CC(C)C)nn1C | 0% | -2% | ? | -15% | . | -18
Cc1ccc(CC2CC(=O)N(CCc3ccccc3)C2=O)cc1 (centres undefined) | . | 18% | -1% | . | . | .
O=C(CSC1=NC(=O)C(Cc2ccccc2)C(=O)N1)Nc1ncc(Br)cc1Br (centres undefined) | . | -16% | 40µM* | . | . | .
Cc1ccc(NC(=O)CN(C)C(=O)Cn2cc(C(F)(F)F)ccc2=O)cc1 | -3% | . | 11% | . | -3 | -80*
C(=N\c1nccs1)/c1c[nH]c2ccccc12 | -7% | -3%[38.3 µM] | 13µM* | -9% | -3 | 11
COc1ccccc1-n1c(SCC(=O)Nc2cccc3ccccc23)nc(O)cc1=O | -17% | 38%[38.3 µM] | ? | -16% | -6 | 79
Cc1cc2oc(=O)cc(Cn3ncc(Cl)c(Cl)c3=O)c2cc1Cl | . | 16% | 0.079µM* | . | . | .
Cc1ccc(-n2c(Cc3cccs3)nnc2SCC(=O)Nc2ccc(S(N)(=O)=O)cc2)cc1 | -6% | -6%[38.3 µM] | ? | -1% | 5 | 25
Cc1ccc(CN2C(=O)C(C)(C)Oc3ccc(C(=O)N4CCCCC4)cc32)cc1 | -8% | -1%[38.3 µM] | 4% | 32µM* | 2 | 0
Cc1ccccc1NC(=O)c1sc2nc(N3CCOCC3)c3c(c2c1N)CC(C)(C)OC3 | . | . | . | . | -7 | .
Cc1cc(Br)ccc1NC(=O)C1CCN(S(=O)(=O)c2ccc(Br)s2)CC1 | . | . | . | . | 1 | .
O=C(CSCc1ccccc1)Nc1ccc2c(c1)OCO2 | -8% | 4% | -6% | -18% | -8 | 280
C[C@@H](CNC1CCCCC1)OC(=O)c1ccccc1 | 2%[25.6 µM] | 12% | 1%[20.9 µM] | -8% | 5[20.6 µM] | .
Cc1ccc(NC(=O)c2ccc(CSc3nnc(C)s3)cc2)cc1 | 5% | -2%[38.3 µM] | ? | -14% | -1 | -100*
CCOC(=O)CSc1nc(C)cc(=O)[nH]1 | 0% | -9%[38.3 µM] | 4% | -8% | -8 | -9
